Results filed as inconclusive are left out. A number with no mark means an inactive call. The source made the active and inactive calls. Calls come from the whole dose curve; as a rule, active = well fitted cell-killing curve with a large enough effect in the repeat runs; inconclusive = weak or mixed curves; inactive = flat fitted curve, though single readings scatter.
test: qHTS RealTime-Glo MT Cell Viability Assay in HepG2 cells - 24 hour (AID 1224867); details: RealTime-Glo luminescence; series mostly up to 76.8 µM; note: nearly all actives have a fitted effect of over 50% in size
Excerpt: U.S. Tox21 Program National Center for Advancing Translational Sciences [NCATS] NIH Chemical Genomics Center [NCGC] U.S. Environmental Protection Agency [EPA] National Institutes of Environmental Health Sciences [NIEHS] National Toxicology Program [NTP] U.S. Food and Drug Administration [FDA] Tox21 Assay Overview: Measure of cell viability is critical in the cell-base assay. Analysis of cell viability is necessary for the characterization of cell responses to cytotoxic drugs and environmental stress. A RealTime-Glo MT Cell Viability Assay to monitor cell viability in real time of continues cell culture during 40 hours of compound treatment was used to screen Tox21 10K library compounds in HepG2 cells. The RealTime-Glo MT Cell Viability Assay is a nonlytic, homogeneous, bioluminescent method to measure cell viability in real time using a simple, plate-based method. The assay involves adding NanoLuc luciferase and a cell-permeant prosubstrate to cells in culture. Viable cells reduce the proprietary prosubstrate to generate a substrate for NanoLuc luciferase. This substrate diffuses from cells into the surrounding culture medium, where it is rapidly used by the NanoLuc Enzyme to produce a luminescent signal. The signal correlates with the number of viable cells, making the assay well suited for cytotoxicity studies.
Tox21 Assay Protocol Summary: The mixture of HepG2 cell suspension and reagents were dispensed at 600cells/6 ul/well in 1536-well tissue culture treated black solid bottom plates using a Multidrop dispenser. After the assay plates were incubated at a 37 C/5% CO2 incubator for 5 hours, 23 nL of compounds dissolved in DMSO, positive and negative controls was transferred to the assay plate by a pintool work station. The plates were incubated at 37 C for 40 hours. The luminescence intensity were measured at 0h, 8h, 16h, 24h, 32h and 40h time points using ViewLux plate reader during compound treatment.
% is set by controls: 0 for no effect and ±100 for the full control effect.

Row | Structure (SMILES) | outcome | activity change, negative = cytotoxicity
1 | CN(C)CCCCl | inactive | 
2 | Cc1c(C(=O)c2c[nH]n(C)c2=O)ccc(S(C)(=O)=O)c1C1=NOCC1 | inactive | 
3 | COP(=O)(O)OP(=O)(O)OC | inactive | 
4 | CCC(C)C(C)=O (stereo not given) | inactive | 
5 | CC(N)CCCC(C)(C)O (stereo not given) | inactive | 
6 | CC(C)COC(=O)c1ccccc1 | inactive | 
7 | CCCCCc1cccc(=O)o1 | inactive | 
8 | COS(=O)(=O)O | inactive | 
9 | CC(C)CO | inactive | 
10 | CC(=O)C(C)O (stereo not given) | inactive | 
11 | Cc1cccc(Cl)c1 | inactive | 
12 | CCC[C@@H]1C[C@@H](C(=O)N[C@@H]([C@H]2O[C@H](SC)[C@H](O)[C@@H](O)[C@H]2O)[C@@H](C)O)N(C)C1 | inactive | 
13 | C=C(C)[C@@H]1CC=C(C)CC1 | inactive | 
14 | Cc1cc(C)c(C(=O)O)c(C)c1 | inactive | 
15 | COC(=O)CCCCC(CCSS/C(CCO)=C(\C)N(C=O)Cc1cnc(C)nc1N)SC(C)=O (stereo not given) | inactive | 
16 | CO[C@@]1(NC(=O)Cc2cccs2)C(=O)N2C(C(=O)O)=C(COC(N)=O)CS[C@@H]21 | inactive | 
17 | CC(Oc1cc(Cl)ccc1Cl)C(=O)O (stereo not given) | inactive | 
18 | Cc1c(Cl)cccc1Cl | inactive | 
19 | OCCN1CCOCC1 | inactive | 
20 | CN1C[C@@H]2C[C@H]1CN2c1cc2c(cc1F)c(=O)c(C(=O)O)cn2C1CC1 |  | 5.55% [at 15.8 µM]

Row | Structure (SMILES) | outcome | activity change, negative = cytotoxicity
21 | N[C@@H](CSCCCO)C(=O)O |  | 1.24% [at 15.8 µM]
22 | CC(=O)CC(=O)OC(C)(C)C | inactive | 
23 | CCCCCCCCCCCCCCC(=O)NC(CO)CCCCCCCCCCCCCC (stereo not given) | inactive | 
24 | CC(C)c1ccc(C=O)cc1 | inactive | 
25 | C[C@H]1[C@@H](c2ccccc2)NC(=O)N1C | inactive | 
26 | CC(C)C[C@@H]1[C@H](c2ccccc2)OC(=O)N1CCCN1CCCCCC1 | inactive | 
27 | CCCCCC(C)O (stereo not given) | inactive | 
28 | CN(C)CCCO[C@@H]1[C@H]2OC(C)(C)O[C@H]2O[C@@H]1C(O)CO (stereo not given in full) | inactive | 
29 | CO/N=C(/C(=O)N[C@@H]1C(=O)N2C(C(=O)[O-])=C(C[n+]3ccn4ncccc43)CS[C@H]12)c1nsc(N)n1 | inactive | 
30 | Cc1ccnc(N)c1 | inactive | 
31 | CCOCCOCC | inactive | 
32 | CC(C)OC(=O)OCOP(=O)(CO[C@H](C)Cn1cnc2c(N)ncnc21)OCOC(=O)OC(C)C | inactive | 
33 | OC1OCCOC1O (stereo not given) | inactive | 
34 | O=C[O][Al]([O]C=O)[O]C=O | inactive | 
35 | CC(=O)O[C@H]1C[C@@H]2CC[C@@]1(C)C2(C)C | inactive | 
36 | CC(C)[C@H]1CC[C@H](C)C[C@@H]1O | inactive | 
37 | O=Cc1ccccc1Cl | inactive | 
38 | C=CCN1C[C@H](C(=O)N(CCCN(C)C)C(=O)NCC)C[C@@H]2c3cccc4[nH]cc(c34)C[C@H]21 | inactive | 
39 | C[Si]1(C)O[Si](C)(C)O[Si](C)(C)O[Si](C)(C)O[Si](C)(C)O1 | inactive | 
40 | COc1ccc(CCO)cc1 | inactive | 
